Results with a measured potency or affinity are listed apart. Inconclusive results are not listed. Unmarked numbers belong to inactive results. Active and inactive are the calls of the source. The rule behind the calls is not given here.
experiment: growth inhibition of resistant C. albicans, dose response, CaCi-8, fluconazole, Alamar Blue, dry powder (AID 488807); conditions: C. albicans CaCi-8 + fluconazole, 48 h; series mostly up to 26 µM

SMILES | activity change, negative = inhibition | outcome
COc1ccc2c(c1)c1nc3n(c(=O)c1n2CC(=O)N1CCC(C)CC1)CCS3 | 13% [at 2.6 µM] | 
Cc1nn(S(C)(=O)=O)c2ccccc12 |  | inactive
c1ccc(-c2n[nH]c3ccccc23)cc1 |  | inactive
CCCNC(=O)Cn1nc(-c2ccccc2)c2ccccc21 |  | inactive
CCOC(=O)c1nn(Cc2ccc(Cl)cc2)c2ccccc12 |  | inactive
O=C(Cn1nc(-c2ccccc2)c2cc(Cl)ccc21)N1CCOCC1 |  | inactive
O=C(Cn1nc(-c2ccccc2)c2ccccc21)N1CCc2ccccc2C1 |  | inactive
O=C(Cn1c2ccccc2c2nc3n(c(=O)c21)CCS3)NCCc1ccc(Cl)cc1 |  | inactive
O=S(=O)(c1ccc(Cl)cc1)N1CCN(c2ccnc3cc(Cl)ccc23)CC1 |  | inactive
O=C(O)c1nn(Cc2ccc(Cl)cc2)c2ccccc12 |  | inactive
COC(=O)Cn1nc(C)c2ccccc21 |  | inactive
O=C(c1ccc(Cl)cc1)N1CCN(c2cc(C(F)(F)F)nc3ccccc23)CC1 |  | inactive
CCOC(=O)c1c2ccccc2nn1Cc1ccc(Cl)cc1 |  | inactive
COc1ccc(OC)c2c(C)cc(N3CCN(C(=O)c4ccc(Cl)cc4)CC3)nc12 |  | inactive
O=C(Cn1c2ccccc2c2nc3n(c(=O)c21)CCCS3)c1ccc(F)cc1 |  | inactive
O=C(Cn1nc(-c2ccccc2)c2ccccc21)NCc1ccc(Cl)cc1 |  | inactive
CCCNC(=O)Cn1nc(-c2ccccc2)c2cc(Cl)ccc21 |  | inactive
O=C(Cn1nc(C(=O)N2CCCCC2)c2ccccc21)N1CCOCC1 |  | inactive
COc1ccc2c(c1)c1nc3n(c(=O)c1n2CC(=O)N1CCC(Cc2ccccc2)CC1)CCS3 |  | inactive

Reference: PubChem BioAssay AID488807 (Broad Institute, 2010)
